Data taken from the supplement of paper PMC10849652.
Of roughly 7,900 targets only a part is listed; those with a hit were picked by preference. About 0.6% of all pairs of compound and target were hits.

Tests used:
Assay in all cases: log2 fold change, soluble protein after heating vs DMSO (PISA); higher = thermal stabilisation; K562 cells, 10 uM, 30 min; active = over 0.2 and 3.5 SD of the protein, either way, in both replicates (recomputed)
[1] = compound: CC[C@@H]1C(=O)N(C)c2cnc(Nc3ccc(C(=O)NC4CCN(C)CC4)cc3OC)nc2N1C1CCCC1
Method in brief: (§1)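 Values are thermal stability changes relative to control samples and are taken from duplicates. They are stated as log2 fold changes. Before quantification by TMTpro 16plex LC-MS/MS with equalised channel sums, K562 cells at 2×10^6 cells/mL were treated with 10 μM compound for 30 min, heated in aliquots for 3 min across 48°C-58°C, pooled, extracted in PBS with 0.5% NP-40 at 4°C, and centrifuged at 21,000xg for 90 min to give the soluble supernatant.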

volasertib = compound: CC[C@@H]1C(=O)N(C)c2cnc(Nc3ccc(C(=O)N[C@H]4CC[C@H](N5CCN(CC6CC6)CC5)CC4)cc3OC)nc2N1C(C)C [volasertib]
Method in brief: as §1

[2] = compound: CC[C@H](C)N1C=C(C2=C(C=C(C=C21)C3=CN=C(C=C3)N4CCNCC4)C(=O)NCC5=C(C=C(NC5=O)C)C)C
Method in brief: as §1

epoxomicin = compound: CC[C@H](C)[C@@H](C(=O)N[C@@H]([C@@H](C)O)C(=O)N[C@@H](CC(C)C)C(=O)[C@]1(CO1)C)NC(=O)[C@H]([C@@H](C)CC)N(C)C(=O)C [epoxomicin]
Method in brief: as §1

[3] = compound: CCn1c(C(=O)N(C2CC2)C2CC2)cc2c3c(ncn3C)c(Nc3cc(C)n(C)n3)nc21
Method in brief: as §1

[4] = compound: CCn1cc(-c2ccnc3[nH]c(-c4cccc(CN(C)C)c4)cc23)c(-c2ccc(NC(=O)N(C)C)cc2)n1
Method in brief: as §1

[5] = compound: CN(C)CC(=O)Nc1ccc2[nH]c(=O)c3ccccc3c2c1
Method in brief: as §1

rosiglitazone = compound: CN(CCOC1=CC=C(C=C1)C[C@H]2C(=O)NC(=O)S2)C3=CC=CC=N3 (racemic) [rosiglitazone]
Method in brief: as §1

[6] = compound: CN1C2=C(C3=C1C(=O)N(N=C3)CC4=CC(=CC=C4)N)SC(=C2)S(=O)C
Method in brief: as §1

[7] = compound: CN1CCC(CNc2ccc3ncc(-c4cccc(OC(F)(F)F)c4)n3n2)CC1
Method in brief: as §1

saracatinib = compound: CN1CCN(CCOc2cc(OC3CCOCC3)c3c(Nc4c(Cl)ccc5c4OCO5)ncnc3c2)CC1 [saracatinib]
Method in brief: as §1

sotrastaurin = compound: CN1CCN(c2nc(C3=C(c4c[nH]c5ccccc45)C(=O)NC3=O)c3ccccc3n2)CC1 [sotrastaurin]
Method in brief: as §1

alvocidib = compound: CN1CC[C@H](c2c(O)cc(O)c3c(=O)cc(-c4ccccc4Cl)oc23)[C@H](O)C1 [alvocidib]
Method in brief: as §1

Tubastatin A = compound: CN1CCc2c(c3ccccc3n2Cc2ccc(C(=O)NO)cc2)C1 [Tubastatin A]
Method in brief: as §1

[8] = compound: CNC(=O)C1=CC=CC=C1NC2=NC(=NC=C2Cl)NC3=C(C=C(C=C3)N4CCOCC4)OC
Method in brief: as §1

defactinib = compound: CNC(=O)c1ccc(Nc2ncc(C(F)(F)F)c(NCc3nccnc3N(C)S(C)(=O)=O)n2)cc1 [defactinib]
Method in brief: as §1

rucaparib = compound: CNCc1ccc(-c2[nH]c3cc(F)cc4c3c2CCNC4=O)cc1 [rucaparib]
Method in brief: as §1

[9] = compound: CNc1nc(-c2ccc3c(N)n[nH]c3c2)cc(N2C[C@@H](C(=O)NC3CCCCC3)CC[C@H]2C)n1
Method in brief: as §1

encorafenib = compound: COC(=O)N[C@@H](C)CNc1nccc(-c2cn(C(C)C)nc2-c2cc(Cl)cc(NS(C)(=O)=O)c2F)n1 [encorafenib]
Method in brief: as §1

[10] = compound: COC(=O)[C@H](CCSC)NC(=O)C1=C(C=C(C=C1)NC[C@H](CS)N)C2=CC=CC=C2
Method in brief: as §1

Measured: log2 fold change

UGDH (UniProt O60701)
UniProt O60701, sequence (O60701 whole entry, looked up): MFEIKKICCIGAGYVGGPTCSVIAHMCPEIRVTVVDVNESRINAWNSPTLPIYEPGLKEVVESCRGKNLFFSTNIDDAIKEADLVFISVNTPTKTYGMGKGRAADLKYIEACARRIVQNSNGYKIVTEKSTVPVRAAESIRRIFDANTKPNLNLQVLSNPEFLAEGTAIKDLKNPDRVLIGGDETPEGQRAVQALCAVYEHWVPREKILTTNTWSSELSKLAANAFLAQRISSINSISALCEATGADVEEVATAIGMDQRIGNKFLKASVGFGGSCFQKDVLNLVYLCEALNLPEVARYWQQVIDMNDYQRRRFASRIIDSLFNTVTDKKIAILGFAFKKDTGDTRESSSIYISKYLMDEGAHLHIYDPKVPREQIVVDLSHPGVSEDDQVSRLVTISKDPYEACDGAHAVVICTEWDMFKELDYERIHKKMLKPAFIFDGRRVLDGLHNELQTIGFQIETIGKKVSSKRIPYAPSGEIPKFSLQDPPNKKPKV
active: sotrastaurin -0.284
inactive: [1] -0.041 | volasertib -0.128 | [2] 0.11 | epoxomicin 0.064 | [3] -0.076 | [4] 0.031 | [5] 0.05 | rosiglitazone -0.034 | [6] -0.113 | [7] -0.106 | saracatinib -0.036 | alvocidib -0.273 | Tubastatin A 0.004 | [8] -0.085 | defactinib -0.209 | rucaparib -0.089 | [9] 0.074 | encorafenib 0.087 | [10] -0.038

WDR41 (UniProt Q9HAD4)
active: volasertib -0.282
inactive: [1] -0.169 | [2] -0.056 | epoxomicin 0.061 | [3] -0.026 | [4] -0.043 | [5] 0.012 | rosiglitazone 0.007 | [6] -0.076 | [7] -0.115 | saracatinib 0.071 | sotrastaurin -0.037 | alvocidib -0.014 | Tubastatin A -0.054 | [8] -0.046 | defactinib -0.007 | rucaparib 0.015 | [9] -0.031 | encorafenib 0.008 | [10] 0.036

USO1 isoform 2 (UniProt O60763)
UniProt O60763, sequence (O60763 whole entry, looked up): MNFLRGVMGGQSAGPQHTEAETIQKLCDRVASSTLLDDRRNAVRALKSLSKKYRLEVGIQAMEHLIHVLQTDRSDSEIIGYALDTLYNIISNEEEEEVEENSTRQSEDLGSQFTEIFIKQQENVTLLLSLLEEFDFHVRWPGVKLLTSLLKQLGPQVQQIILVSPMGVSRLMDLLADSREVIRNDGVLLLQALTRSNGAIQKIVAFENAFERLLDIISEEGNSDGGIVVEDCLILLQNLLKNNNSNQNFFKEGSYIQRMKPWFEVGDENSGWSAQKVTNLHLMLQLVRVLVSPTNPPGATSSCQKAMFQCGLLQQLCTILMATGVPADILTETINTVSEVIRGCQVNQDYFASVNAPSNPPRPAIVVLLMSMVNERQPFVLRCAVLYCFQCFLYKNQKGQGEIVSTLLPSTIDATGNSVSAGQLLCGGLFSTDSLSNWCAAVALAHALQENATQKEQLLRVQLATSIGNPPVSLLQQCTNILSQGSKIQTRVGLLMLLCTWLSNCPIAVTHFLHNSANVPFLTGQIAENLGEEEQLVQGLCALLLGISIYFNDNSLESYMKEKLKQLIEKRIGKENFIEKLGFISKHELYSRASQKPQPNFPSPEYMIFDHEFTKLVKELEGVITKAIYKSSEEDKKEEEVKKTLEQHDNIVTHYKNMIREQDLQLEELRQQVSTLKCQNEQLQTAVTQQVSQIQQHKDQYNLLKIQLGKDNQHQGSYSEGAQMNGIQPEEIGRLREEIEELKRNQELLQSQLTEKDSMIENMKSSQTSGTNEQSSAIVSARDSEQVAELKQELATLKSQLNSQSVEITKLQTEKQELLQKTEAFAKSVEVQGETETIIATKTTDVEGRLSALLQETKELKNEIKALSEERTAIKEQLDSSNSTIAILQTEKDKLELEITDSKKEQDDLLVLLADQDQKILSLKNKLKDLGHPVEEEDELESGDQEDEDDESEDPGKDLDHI
inactive: [1] -0.108 | [2] 0.025 | epoxomicin 0.043 | [3] 0.001 | [4] -0.018 | [5] 0.015 | rosiglitazone 0.044 | [6] -0.059 | [7] -0.111 | saracatinib 0.076 | sotrastaurin -0.028 | alvocidib -0.012 | Tubastatin A -0.026 | [8] 0.029 | defactinib -0.034 | rucaparib -0.019 | [9] 0.03 | encorafenib 0.022 | [10] -0.003
active: volasertib -0.254

TSEN2 (UniProt Q8NCE0)
inactive: [1] -0.019 | volasertib -0.146 | [2] 0.053 | epoxomicin 0.078 | [3] -0.021 | [4] -0.082 | [5] 0.086 | rosiglitazone 0.077 | [6] -0.04 | [7] 0.034 | saracatinib -0.014 | sotrastaurin -0.186 | alvocidib -0.044 | Tubastatin A -0.024 | [8] -0.042 | defactinib -0.009 | rucaparib 0.007 | [9] -0.005 | encorafenib -0.068 | [10] -0.049

VPS39 (UniProt Q96JC1)
UniProt Q96JC1, sequence (Q96JC1 whole entry, looked up): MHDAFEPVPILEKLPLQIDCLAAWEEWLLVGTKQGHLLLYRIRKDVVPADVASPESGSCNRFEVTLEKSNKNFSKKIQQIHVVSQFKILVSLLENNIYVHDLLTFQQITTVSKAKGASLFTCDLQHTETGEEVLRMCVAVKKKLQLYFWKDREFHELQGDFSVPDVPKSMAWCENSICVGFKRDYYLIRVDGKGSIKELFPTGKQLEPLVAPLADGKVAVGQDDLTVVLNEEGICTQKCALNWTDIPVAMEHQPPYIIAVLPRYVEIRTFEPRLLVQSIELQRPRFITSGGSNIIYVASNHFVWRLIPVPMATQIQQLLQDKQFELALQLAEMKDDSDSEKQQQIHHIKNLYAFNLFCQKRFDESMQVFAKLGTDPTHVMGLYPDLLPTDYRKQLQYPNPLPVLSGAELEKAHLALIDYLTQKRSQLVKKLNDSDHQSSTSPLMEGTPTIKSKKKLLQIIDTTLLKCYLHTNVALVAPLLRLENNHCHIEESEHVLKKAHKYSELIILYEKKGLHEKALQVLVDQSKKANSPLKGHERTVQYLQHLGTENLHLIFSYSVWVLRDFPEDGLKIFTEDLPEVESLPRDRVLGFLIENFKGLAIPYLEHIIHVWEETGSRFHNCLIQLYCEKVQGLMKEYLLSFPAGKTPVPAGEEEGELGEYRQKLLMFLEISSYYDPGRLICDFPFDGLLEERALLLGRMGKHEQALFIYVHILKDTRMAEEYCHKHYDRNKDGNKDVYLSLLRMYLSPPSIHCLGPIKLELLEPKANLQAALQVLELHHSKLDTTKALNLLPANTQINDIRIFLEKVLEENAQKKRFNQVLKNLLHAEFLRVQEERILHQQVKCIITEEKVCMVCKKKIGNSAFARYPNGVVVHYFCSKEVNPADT
inactive: [1] -0.206 | [2] 0.054 | epoxomicin -0.017 | [3] -0.033 | [4] -0.091 | [5] 0.022 | rosiglitazone 0.044 | [6] 0.008 | [7] -0.187 | saracatinib 0 | sotrastaurin -0.097 | alvocidib -0.035 | Tubastatin A 0.033 | [8] -0.015 | defactinib -0.068 | rucaparib 0.039 | [9] 0.005 | encorafenib -0.006 | [10] -0.03
active: volasertib -0.354

UBE2S (UniProt Q16763)
active: volasertib -0.214
inactive: [1] -0.025 | [2] 0.005 | epoxomicin 0.195 | [3] -0.009 | [4] 0.015 | [5] 0.048 | rosiglitazone -0.004 | [6] -0.048 | [7] 0.024 | saracatinib -0.001 | sotrastaurin -0.023 | alvocidib -0.078 | Tubastatin A 0.2 | [8] -0.016 | defactinib -0.082 | rucaparib -0.051 | [9] -0.041 | encorafenib 0.022 | [10] -0.007

UBLCP1 (UniProt Q8WVY7)
inactive: [1] -0.191 | [2] 0.019 | epoxomicin 0.168 | [3] -0.059 | [4] -0.072 | [5] 0.039 | rosiglitazone 0.019 | [6] -0.024 | [7] 0.013 | saracatinib 0.036 | sotrastaurin -0.032 | alvocidib 0.024 | Tubastatin A 0.147 | [8] 0.027 | defactinib -0.016 | rucaparib -0.068 | [9] -0.038 | encorafenib 0.088 | [10] -0.034
active: volasertib -0.356

UFD1 isoform 1 (UniProt Q92890)
inactive: [1] -0.009 | volasertib 0.021 | [2] 0.008 | epoxomicin 0.063 | [3] -0.021 | [4] 0.063 | [5] 0.003 | rosiglitazone 0.008 | [6] -0.045 | [7] -0.015 | saracatinib 0.008 | sotrastaurin 0.005 | alvocidib -0.021 | Tubastatin A 0.027 | [8] -0.022 | defactinib -0.013 | rucaparib -0.02 | [9] -0.054 | encorafenib -0.004 | [10] 0

TMEM189-UBE2V1 (UniProt I3L0A0)
inactive: [1] 0.054 | volasertib 0.056 | [2] -0.137 | epoxomicin -0.023 | [3] -0.003 | [4] 0.048 | [5] 0 | rosiglitazone 0.04 | [6] -0.035 | [7] -0.009 | saracatinib 0.041 | sotrastaurin 0.157 | alvocidib 0.016 | Tubastatin A -0.007 | [8] -0.004 | defactinib -0.014 | rucaparib -0.059 | [9] -0.038 | encorafenib 0 | [10] 0.018

WDR7 (UniProt Q9Y4E6)
inactive: [1] -0.09 | [2] 0.027 | epoxomicin -0.007 | [3] -0.085 | [4] -0.007 | [5] 0.279 | rosiglitazone 0.082 | [6] 0.034 | [7] -0.199 | saracatinib 0.024 | sotrastaurin 0.041 | alvocidib 0.04 | Tubastatin A -0.047 | [8] -0.114 | defactinib -0.3 | rucaparib 0.128 | [9] -0.015 | encorafenib -0.174 | [10] -0.373
active: volasertib -0.415

USP25 isoform 3 (UniProt Q9UHP3)
UniProt Q9UHP3, sequence (Q9UHP3 whole entry, looked up): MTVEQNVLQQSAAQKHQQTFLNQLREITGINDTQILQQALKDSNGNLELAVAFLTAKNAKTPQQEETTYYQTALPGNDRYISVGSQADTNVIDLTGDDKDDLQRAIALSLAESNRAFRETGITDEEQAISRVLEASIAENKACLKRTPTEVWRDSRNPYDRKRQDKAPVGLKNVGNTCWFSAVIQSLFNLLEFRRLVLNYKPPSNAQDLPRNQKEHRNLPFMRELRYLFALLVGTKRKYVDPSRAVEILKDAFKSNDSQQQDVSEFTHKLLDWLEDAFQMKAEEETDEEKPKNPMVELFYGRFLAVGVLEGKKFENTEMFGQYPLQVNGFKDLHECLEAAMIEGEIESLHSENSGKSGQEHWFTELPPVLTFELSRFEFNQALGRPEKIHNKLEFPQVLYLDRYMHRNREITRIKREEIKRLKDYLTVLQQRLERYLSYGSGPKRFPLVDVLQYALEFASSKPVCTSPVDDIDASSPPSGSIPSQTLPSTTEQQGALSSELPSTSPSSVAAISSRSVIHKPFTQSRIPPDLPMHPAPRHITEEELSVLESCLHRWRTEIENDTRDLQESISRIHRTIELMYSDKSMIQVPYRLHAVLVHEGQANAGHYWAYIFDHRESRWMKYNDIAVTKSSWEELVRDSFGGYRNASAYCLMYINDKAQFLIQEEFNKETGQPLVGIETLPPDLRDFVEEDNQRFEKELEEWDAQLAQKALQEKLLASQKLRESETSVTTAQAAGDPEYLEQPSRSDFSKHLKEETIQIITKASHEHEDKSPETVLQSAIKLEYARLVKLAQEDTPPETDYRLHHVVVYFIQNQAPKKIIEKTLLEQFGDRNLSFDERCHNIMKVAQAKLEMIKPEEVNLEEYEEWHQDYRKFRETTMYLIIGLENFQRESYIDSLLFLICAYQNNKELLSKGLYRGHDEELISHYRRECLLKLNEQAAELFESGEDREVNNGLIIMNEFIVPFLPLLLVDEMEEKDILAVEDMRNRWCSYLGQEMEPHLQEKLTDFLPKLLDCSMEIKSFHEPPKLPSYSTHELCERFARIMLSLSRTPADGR
active: volasertib -0.297
inactive: [1] -0.085 | [2] 0.046 | epoxomicin 0.008 | [3] -0.016 | [4] -0.004 | [5] 0.041 | rosiglitazone 0.022 | [6] -0.03 | [7] -0.006 | saracatinib 0.045 | sotrastaurin -0.003 | alvocidib -0.031 | Tubastatin A 0.061 | [8] 0.044 | defactinib -0.045 | rucaparib 0.019 | [9] -0.028 | encorafenib 0.01 | [10] -0.033

WDCP (UniProt Q9H6R7)
UniProt Q9H6R7, sequence (Q9H6R7 whole entry, looked up): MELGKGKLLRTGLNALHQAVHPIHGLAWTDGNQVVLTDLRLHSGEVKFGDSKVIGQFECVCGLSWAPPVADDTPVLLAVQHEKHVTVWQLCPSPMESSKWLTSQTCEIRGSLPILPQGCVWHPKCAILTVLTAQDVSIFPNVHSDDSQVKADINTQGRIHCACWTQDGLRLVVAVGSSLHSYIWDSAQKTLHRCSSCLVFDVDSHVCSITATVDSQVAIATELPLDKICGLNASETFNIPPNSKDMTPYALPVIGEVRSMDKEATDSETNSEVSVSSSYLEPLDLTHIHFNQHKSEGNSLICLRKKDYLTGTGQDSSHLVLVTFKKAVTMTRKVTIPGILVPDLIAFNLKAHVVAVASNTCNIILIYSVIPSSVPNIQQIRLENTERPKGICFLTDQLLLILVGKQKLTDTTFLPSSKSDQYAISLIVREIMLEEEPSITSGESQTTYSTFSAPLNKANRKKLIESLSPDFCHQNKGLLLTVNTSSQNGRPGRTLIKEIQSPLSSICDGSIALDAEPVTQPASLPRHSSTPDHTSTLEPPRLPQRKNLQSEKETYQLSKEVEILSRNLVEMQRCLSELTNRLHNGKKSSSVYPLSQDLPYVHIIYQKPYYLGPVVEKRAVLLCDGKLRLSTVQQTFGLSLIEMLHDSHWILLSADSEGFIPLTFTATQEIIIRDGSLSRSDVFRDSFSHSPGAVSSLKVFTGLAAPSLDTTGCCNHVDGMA
inactive: [1] -0.196 | [2] 0.102 | epoxomicin 0.127 | [3] -0.062 | [4] 0.071 | [5] 0.057 | rosiglitazone 0.047 | [6] 0.124 | [7] -0.019 | saracatinib -0.039 | sotrastaurin -0.034 | alvocidib 0.054 | Tubastatin A -0.032 | [8] 0 | defactinib -0.016 | rucaparib 0.14 | [9] -0.02 | encorafenib 0.043 | [10] -0.006
active: volasertib -0.477

WBP4 (UniProt O75554)
UniProt O75554, sequence (O75554 whole entry, looked up): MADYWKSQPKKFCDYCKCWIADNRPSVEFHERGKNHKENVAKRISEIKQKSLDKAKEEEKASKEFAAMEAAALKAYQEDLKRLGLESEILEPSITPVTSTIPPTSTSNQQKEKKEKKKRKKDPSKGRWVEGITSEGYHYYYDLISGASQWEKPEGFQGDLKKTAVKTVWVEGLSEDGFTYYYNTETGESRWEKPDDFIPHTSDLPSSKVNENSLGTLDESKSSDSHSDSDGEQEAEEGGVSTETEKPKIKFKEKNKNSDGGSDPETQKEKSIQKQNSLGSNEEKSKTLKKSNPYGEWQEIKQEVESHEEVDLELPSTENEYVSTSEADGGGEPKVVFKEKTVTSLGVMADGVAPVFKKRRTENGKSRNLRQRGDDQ
inactive: [1] -0.004 | volasertib -0.045 | [2] 0.003 | epoxomicin 0.069 | [3] 0.025 | [4] -0.089 | [5] -0.036 | rosiglitazone -0.038 | [6] -0.058 | [7] 0.218 | saracatinib 0.113 | sotrastaurin 0.012 | alvocidib -0.032 | Tubastatin A -0.02 | [8] -0.015 | defactinib 0.012 | rucaparib -0.031 | [9] -0.019 | encorafenib -0.046 | [10] 0.045

U2AF2 (UniProt P26368)
UniProt P26368, sequence (P26368 whole entry, looked up): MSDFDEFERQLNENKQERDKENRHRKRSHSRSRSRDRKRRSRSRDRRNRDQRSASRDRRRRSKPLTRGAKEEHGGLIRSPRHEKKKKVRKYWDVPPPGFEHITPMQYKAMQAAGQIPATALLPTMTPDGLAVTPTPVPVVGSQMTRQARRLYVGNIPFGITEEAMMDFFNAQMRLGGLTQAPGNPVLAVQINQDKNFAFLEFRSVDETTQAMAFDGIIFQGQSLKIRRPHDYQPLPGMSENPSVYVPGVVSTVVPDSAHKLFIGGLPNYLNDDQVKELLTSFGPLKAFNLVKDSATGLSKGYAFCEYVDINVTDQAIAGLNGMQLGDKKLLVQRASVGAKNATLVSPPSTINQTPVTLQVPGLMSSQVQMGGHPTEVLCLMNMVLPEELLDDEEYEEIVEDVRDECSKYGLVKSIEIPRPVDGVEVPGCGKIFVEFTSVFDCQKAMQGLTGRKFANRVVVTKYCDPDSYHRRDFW
inactive: [1] -0.057 | [2] 0.039 | epoxomicin -0.024 | [3] 0.029 | [4] 0 | [5] 0.002 | rosiglitazone 0.003 | [6] 0 | saracatinib 0.022 | sotrastaurin 0.056 | alvocidib -0.038 | Tubastatin A -0.007 | [8] -0.181 | defactinib -0.035 | rucaparib 0.163 | [9] -0.037 | encorafenib -0.037 | [10] 0.001
active: volasertib -0.231 | [7] -0.307

TMEM214 (UniProt Q6NUQ4)
inactive: [1] -0.023 | [2] 0.075 | epoxomicin 0.032 | [3] -0.056 | [4] -0.023 | [5] 0.008 | rosiglitazone 0.046 | [6] 0.004 | [7] 0.148 | saracatinib -0.04 | sotrastaurin 0.068 | alvocidib 0.009 | Tubastatin A 0.062 | [8] -0.002 | defactinib -0.04 | rucaparib 0.121 | [9] 0.03 | encorafenib 0.041 | [10] -0.039
active: volasertib -0.246

UPF3B (UniProt Q9BZI7)
inactive: [1] 0.146 | volasertib 0.333 | [2] 0.059 | epoxomicin -0.388 | [3] 0.084 | [4] 0.271 | [5] -0.1 | rosiglitazone -0.094 | [6] 0.28 | [7] 0.341 | saracatinib -0.099 | sotrastaurin 0.002 | alvocidib 0.423 | Tubastatin A 0.114 | [8] 0.045 | defactinib 0.413 | rucaparib 0.286 | [9] 0.035 | encorafenib 0.108 | [10] 0.007
